Data published in the supplement of paper PMC6555819.

The sequences below were run on RARa:RXR (NR concentration 270 nM, RXRa partner concentration 90 nM) (assay: PBM binding z-score (relative to random genomic background probes); higher = stronger binding; sequences stand for … in GC…GCGATTGACAGCGTAGAATGAAGG).
Summary of the method: (§1)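 Antibodies against each partner of ligand-free nuclear receptor dimers (one per run) detected binding on custom Agilent 4×180K protein-binding microarrays after 1 h incubation. The double-stranded probes had 34-nt variable regions carrying direct-repeat seeds, single-nucleotide variants, half-site ablations and random human genomic background sequences. Binding z-scores, from regression-normalized fluorescence, use the random background probes as reference.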

Point of comparison: TCATATAGGTAAAAGGTGGAAGTCGGTGTGGTAA, PBM binding z-score 1.18. Against it:
- TCATATTGGTAAACAGGTGAAAGTCCGTAAGTTA — higher, 1.35
- CTCGAAAGGTCGGTCGAGGTGAGTATACGGATAA — higher, 2.59
- CGTCCAAGGTCATAGGAGGTCAGTTAAGACAGAT — higher, 5.73
- GATACAGGGTCAGCTAGAGGCCAGAGTTTGGAAA — higher, 4.26
- GCTAGTTGGTCAGTAAAAGGTCACACATCGGTCG — higher, 5.23
- GCAGACAGGTGAAACGCAGGAAACTCAGGGTGGC — lower, -0.0101
- CCTGCTAGATCAATGGTCAGCTAAAGCAGCTCGC — lower, -0.744
- GTACCAGGGTGAATAGGTCGTTGATGAGTAGGCG — higher, 1.86
- TCATATAGGTCAATGCTAGGTGAAAGTCCGATCT — higher, 3.7
- GCTAGCTGGCCATTTGGGTCACTCAATGACGGGC — lower, 0.365
- TCATATAGGTAAACGTGAAAGTCGAACGATATGA — lower, 0.437
- CAAACTAGGTCAAAGGTCTAAGTCGAGCCAACCA — higher, 4.84
- GCTTACGGGTCATAGGTTATAGCATGAATAGAAT — higher, 5.79
- CAAACTAGGTCACGAAAGGTCAAAGACGAATGAC — higher, 7.89
- CGTCCCAGGTCAATGCTAGGTCAGTGAAAGCATT — higher, 4.72
- TCTCGGAGGACACGAACGGTCAGAGCTCGACATC — lower, -0.0917
- CCGACTGGGGCATAATGTTACCATAAGCCAGCCC — lower, -0.283

What follows are sequences tested on RARa homodimer (NR concentration 270 nM) in the same assay as above.
Summary of the method: as §1

Point of comparison: CCTAGTTGGTCTAGGTCACACACGCTATAGGTAC, PBM binding z-score 1.82. Against it:
- TCGAGTAGGTTAGGGGCATGCAGAATGGCGTCGA — lower, -0.355
- TCATATAGGTGAAGGTGAAAGTCGAACGATATGA — lower, 0.38
- GCGACCGGGGCAAAGCAGGTTACCATAAGGTTGG — lower, -0.661
- CAGACTGGGGCAAGGTTACCATAACGCACAGCCA — lower, 0.141
- ATATGTAGGTTATCGGGTCATTCCGTTTGCGCAT — lower, 0.962
- CCTAACAGGCCAATCTGGGTCACTCAAGGCTTGA — lower, 0.117
- CCTAGCAGGCCAGGGTCACTCGAGCATTTCGCTT — lower, -0.646
- CAAACTAGGTCGCGAAAGGTCAAAGTCGAATGAC — higher, 2.38
- ACTAGTTGGTCAGCCGAGGTCACACACAATTCGG — the same, 1.82
- TCTTGTAGATCAATAGAGATTAAGAAAGTGCGCT — lower, 0.076
- ACTAGTTGGTCAGCTGAGGTCAGACACAATTCGG — lower, 0.218
- AGAACGAGGGCACGCTGAGTTGATAGAAGAGTAG — lower, -0.807
- ACTCGGAGGCCAAAGGTCAGAGCTACGCCAGTGA — lower, 1.38
- TATACAGCGTCAAAGGCCAGAGTACGAATGTCGA — lower, -0.705
- AGAACGAGGGCACGCTTAGTTGATAGCAGAGTAG — lower, -0.203
- GCTTACGGGTCAAAGCTTATAGCATGAATAGAAT — lower, -0.0595
- TGTCAAAGTTCAAAGGTAACATAAGTATCCACAC — lower, 1.65
- AGTCAAAGTTCATCTAGGTACCGTAAGATATGCT — lower, 1.42
- CCTAGTTGGTCAAGGTCACACAAGCTATAGGTAC — higher, 2.77
- ATATGTAGGTTATCGGGACATTCAGTTTGCGCAT — lower, 1.55
- CCTCACGGGTCAAGGTTATAGCACGGGTGGTACG — lower, 0.228
- TCATATTGGTAAACAGGTGAAAGTCCGTAAGTTA — lower, 1.38
- CTCGAAAGGTCGGTCGAGGTGAGTATACGGATAA — lower, -0.801
- CGTCCAAGGTCATAGGAGGTCAGTTAAGACAGAT — lower, 1.43
- GATACAGGGTCAGCTAGAGGCCAGAGTTTGGAAA — lower, 0.417
- GCTAGTTGGTCAGTAAAAGGTCACACATCGGTCG — higher, 2.58
- TCATATAGGTAAAAGGTGGAAGTCGGTGTGGTAA — lower, 1.17
- GCAGACAGGTGAAACGCAGGAAACTCAGGGTGGC — lower, -0.25
- CCTGCTAGATCAATGGTCAGCTAAAGCAGCTCGC — lower, -0.962
- GTACCAGGGTGAATAGGTCGTTGATGAGTAGGCG — lower, 0.108
- TCATATAGGTCAATGCTAGGTGAAAGTCCGATCT — lower, 1.3
- GCTAGCTGGCCATTTGGGTCACTCAATGACGGGC — lower, -1.31
- TCATATAGGTAAACGTGAAAGTCGAACGATATGA — lower, 0.345
- CAAACTAGGTCAAAGGTCTAAGTCGAGCCAACCA — lower, 0.718
- GCTTACGGGTCATAGGTTATAGCATGAATAGAAT — lower, 0.0988
- CAAACTAGGTCACGAAAGGTCAAAGACGAATGAC — higher, 4.46
- CGTCCCAGGTCAATGCTAGGTCAGTGAAAGCATT — lower, -0.102
- TCTCGGAGGACACGAACGGTCAGAGCTCGACATC — lower, -0.739
- CCGACTGGGGCATAATGTTACCATAAGCCAGCCC — lower, -0.0507

Each sequence was assayed on RARb:RXRa (NR concentration 270 nM, RXRa partner concentration 90 nM) in the same assay as above.
Summary of the method: as §1

Point of comparison: CAAACTAGGTCACGAAAGGTCAAAGACGAATGAC, PBM binding z-score 5.69. Against it:
- TCGAGTAGGTTAGGGGCATGCAGAATGGCGTCGA — lower, 1.2
- TCATATAGGTGAAGGTGAAAGTCGAACGATATGA — lower, 1.88
- GCGACCGGGGCAAAGCAGGTTACCATAAGGTTGG — lower, 1.65
- CAGACTGGGGCAAGGTTACCATAACGCACAGCCA — lower, 1.8
- CCTAGTTGGTCTAGGTCACACACGCTATAGGTAC — lower, 2.63
- ATATGTAGGTTATCGGGTCATTCCGTTTGCGCAT — lower, 2.65
- CCTAACAGGCCAATCTGGGTCACTCAAGGCTTGA — lower, 1.77
- CCTAGCAGGCCAGGGTCACTCGAGCATTTCGCTT — lower, 2.57
- CAAACTAGGTCGCGAAAGGTCAAAGTCGAATGAC — lower, 5.01
- ACTAGTTGGTCAGCCGAGGTCACACACAATTCGG — lower, 3.58
- TCTTGTAGATCAATAGAGATTAAGAAAGTGCGCT — lower, -0.192
- ACTAGTTGGTCAGCTGAGGTCAGACACAATTCGG — lower, 2.86
- AGAACGAGGGCACGCTGAGTTGATAGAAGAGTAG — lower, 2.31
- ACTCGGAGGCCAAAGGTCAGAGCTACGCCAGTGA — lower, 4.53
- TATACAGCGTCAAAGGCCAGAGTACGAATGTCGA — lower, 0.524
- AGAACGAGGGCACGCTTAGTTGATAGCAGAGTAG — lower, 2.66
- GCTTACGGGTCAAAGCTTATAGCATGAATAGAAT — lower, 3.83
- TGTCAAAGTTCAAAGGTAACATAAGTATCCACAC — lower, 5.24
- AGTCAAAGTTCATCTAGGTACCGTAAGATATGCT — lower, 4.81
- CCTAGTTGGTCAAGGTCACACAAGCTATAGGTAC — lower, 4.33
- ATATGTAGGTTATCGGGACATTCAGTTTGCGCAT — lower, 1.06
- CCTCACGGGTCAAGGTTATAGCACGGGTGGTACG — lower, 4.17
- TCATATTGGTAAACAGGTGAAAGTCCGTAAGTTA — lower, 0.73
- CTCGAAAGGTCGGTCGAGGTGAGTATACGGATAA — lower, 3.2
- CGTCCAAGGTCATAGGAGGTCAGTTAAGACAGAT — lower, 5.36
- GATACAGGGTCAGCTAGAGGCCAGAGTTTGGAAA — lower, 4.06
- GCTAGTTGGTCAGTAAAAGGTCACACATCGGTCG — lower, 4.26
- TCATATAGGTAAAAGGTGGAAGTCGGTGTGGTAA — lower, 0.885
- GCAGACAGGTGAAACGCAGGAAACTCAGGGTGGC — lower, 0.527
- CCTGCTAGATCAATGGTCAGCTAAAGCAGCTCGC — lower, -0.116
- GTACCAGGGTGAATAGGTCGTTGATGAGTAGGCG — lower, 1.24
- TCATATAGGTCAATGCTAGGTGAAAGTCCGATCT — lower, 4.21
- GCTAGCTGGCCATTTGGGTCACTCAATGACGGGC — lower, 0.859
- TCATATAGGTAAACGTGAAAGTCGAACGATATGA — lower, 0.3
- CAAACTAGGTCAAAGGTCTAAGTCGAGCCAACCA — lower, 3.91
- GCTTACGGGTCATAGGTTATAGCATGAATAGAAT — lower, 3.51
- CGTCCCAGGTCAATGCTAGGTCAGTGAAAGCATT — lower, 4.37
- TCTCGGAGGACACGAACGGTCAGAGCTCGACATC — lower, 2.1
- CCGACTGGGGCATAATGTTACCATAAGCCAGCCC — lower, 0.133
